Results filed as inconclusive are left out. Where a call stands in place of a potency, no number is given. Calls of active or inactive are those of the source. Calls come from the whole dose curve.
The compounds below were run against Acetylcholinesterase (Homo sapiens) (UniProt P22303) (assay: Acetylcholinesterase (AChE) small molecule antagonists: colormetric cell-based qHTS assay (AID 1347395; note: nearly all actives have a fitted effect of over 30% in size)). Conditions: SH-SY5Y cells AChE activity, colorimetric (Ellman); series mostly up to 115 µM.
Sequence of Acetylcholinesterase (Homo sapiens) (P22303 whole entry, looked up): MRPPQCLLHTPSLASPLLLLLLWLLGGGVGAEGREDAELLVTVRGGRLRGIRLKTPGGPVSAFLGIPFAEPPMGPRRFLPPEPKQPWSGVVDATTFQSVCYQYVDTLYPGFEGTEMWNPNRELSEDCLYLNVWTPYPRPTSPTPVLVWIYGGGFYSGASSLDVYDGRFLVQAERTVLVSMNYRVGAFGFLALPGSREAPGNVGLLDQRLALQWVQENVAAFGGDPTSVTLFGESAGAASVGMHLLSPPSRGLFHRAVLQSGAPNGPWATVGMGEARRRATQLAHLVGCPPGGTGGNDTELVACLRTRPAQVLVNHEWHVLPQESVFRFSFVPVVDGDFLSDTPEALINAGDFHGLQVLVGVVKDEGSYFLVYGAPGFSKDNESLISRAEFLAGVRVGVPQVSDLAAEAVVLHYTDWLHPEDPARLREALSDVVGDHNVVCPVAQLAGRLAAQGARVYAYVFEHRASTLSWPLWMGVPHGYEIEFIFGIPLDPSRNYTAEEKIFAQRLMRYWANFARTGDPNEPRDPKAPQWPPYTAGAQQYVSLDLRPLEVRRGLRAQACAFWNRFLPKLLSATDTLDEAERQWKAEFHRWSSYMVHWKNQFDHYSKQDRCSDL
In short: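 After overnight attachment at 37 C, SH-SY5Y cells get 30 min compound exposure; detection cocktail (acetylthiocholine, DTNB) then incubates 90 min at 37 C, and absorbance reflects AChE-generated thiocholine.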
With `COc1ccc2c(c1)c1c3n2CCN(C)C3=NCC1` the Potency was “inactive”.
In the case of `COc1cnc(NS(=O)(=O)c2ccc(N)cc2)nc1`, the Potency is reported as “inactive”.
With `CC(=O)N[C@@H](CCC(=O)O)C(=O)O` the Potency was “inactive”.
In the case of `C=C(C)c1ccccc1`, the Potency is reported as “inactive”.
In the case of `O=C(O)c1cc(C(=O)O)c(C(=O)O)cc1C(=O)O`, the Potency is reported as “inactive”.
For `O=c1[nH]c(=O)n([C@H]2O[C@H](CO)[C@@H](O)[C@@H]2O)cc1/C=C\Br`, the Potency was “inactive”.
In the case of `CC(=O)OC(OC(C)=O)c1ccc([N+](=O)[O-])o1`, the Potency is reported as “inactive”.
For `COc1cccc(O)c1O`, the Potency was “inactive”.
With `Cc1ccc(O)cn1` the Potency was “inactive”.
`O=C(O)c1ccccc1C(=O)Nc1ccc(S(=O)(=O)Nc2nccs2)cc1` was tested, and the Potency was “inactive”.
In the case of `CC[N+](C)(CC)CCOC(=O)C(O)(c1ccccc1)C1CCCCC1` (stereo not given), the Potency is reported as “inactive”.
With `CC(=O)Nc1cccc(C)c1` the Potency was “inactive”.
With `CCOC(=O)CS` the Potency was “inactive”.
`CCOc1ccccc1OCC` was tested, and the Potency was “inactive”.
For `CC(C)(O)c1ccccc1CC[C@@H](SCC1(CC(=O)O)CC1)c1cccc(/C=C/c2ccc3ccc(Cl)cc3n2)c1`, the Potency was “inactive”.
With `O=C(N[C@H](CO)[C@H](O)c1ccc([N+](=O)[O-])cc1)C(Cl)Cl` the Potency was “inactive”.
For `CCC(Cl)CCC(Cl)C(Cl)CC(Cl)C(Cl)C(Cl)CCl` (stereo not given), the Potency was “inactive”.
For `C#C[C@]1(OC(C)=O)CC[C@H]2[C@@H]3CCC4=C/C(=N/O)CC[C@@H]4[C@H]3CC[C@@]21CC`, the Potency was “inactive”.
For `ON=C1CCCC1`, the Potency was “inactive”.
With `C1CCC2(CCCCO2)OC1` the Potency was “inactive”.
In the case of `Cc1c(C(=O)NCCO)[n+](=O)c2ccccc2n1[O-]`, the Potency is reported as “inactive”.
In the case of `CCO[Si](C)(OCC)OCC`, the Potency is reported as “inactive”.
For `CCCC(CC)CCCCCCCN` (stereo not given), the Potency was “inactive”.
With `CC(C)CCCCOC(=O)c1ccccc1C(=O)OCCCCC(C)C` the Potency was “inactive”.
`CC(C)(C)C1CCC(CC2=C(O)c3ccccc3C(=O)C2=O)CC1` (stereo not given) was tested, and the Potency was “inactive”.
In the case of `CCCCCCCC[Si](OCC)(OCC)OCC`, the Potency is reported as “inactive”.
For `CC[C@H]1CC[C@H](NCc2cc3c(cc2OC)[C@H]2C[C@H]2C(=O)N3C)[C@H](c2ccccc2)N1`, the Potency was 31.7 µM (active).
`CCC(C)COC(=O)CC(C)C` (stereo not given) was tested, and the Potency was “inactive”.
For `COC(=O)c1ccc(I)cc1S(=O)(=O)NC(=O)Nc1nc(C)nc(OC)n1`, the Potency was “inactive”.
With `CC(C)(C)C(=O)/C=C/c1ccc(Cl)cc1` the Potency was “inactive”.
`O=C(O)CCCc1ccccc1` was tested, and the Potency was “inactive”.
`O=C(/C=C/c1ccccc1)OC/C=C/c1ccccc1` was tested, and the Potency was “inactive”.
With `ClC(Cl)(Br)Br` the Potency was “inactive”.
For `C=C(C)C(=O)OCCC[Si](Cl)(Cl)Cl`, the Potency was “inactive”.
In the case of `CC(C)NC(=O)c1ccc(C=O)cc1`, the Potency is reported as “inactive”.
For `CC(C(=O)O)c1ccc2c(c1)Cc1cccnc1O2` (stereo not given), the Potency was “inactive”.
In the case of `CO[Si](C)(OC)c1ccccc1`, the Potency is reported as “inactive”.
With `CC/C=C\CC/C=C/CO` the Potency was “inactive”.
In the case of `COc1cccc([C@H](O)C2CCN(CCc3ccc(F)cc3)CC2)c1OC`, the Potency is reported as “inactive”.
In the case of `CCOc1ccc2c(c1)C(C)CC(C)(C)N2` (stereo not given), the Potency is reported as “inactive”.

Source: PubChem BioAssay (Tox21)
Potency is the fitted concentration of half-maximal effect.
